According to PubChem BioAssay (NCATS):
Results filed as inconclusive are left out. Activity calls are given as the source filed them. Calls come from the whole dose curve; as a rule, active = well fitted inhibition curve with a large enough effect; inconclusive = small, poorly fitted or top-dose-only effect; inactive = flat fitted curve, though single readings scatter.

Columns and labels:
CRL-7250 = normal cell line; test: Cytotoxic Profiling of Annotated Libraries Using Quantitative High-Throughput Screening (AID 1296008); conditions: Five cell lines viability, CellTiter-Glo ATP luminescence, 48-72 h; active compounds read low; for max response: % is set by controls: 0 for no effect and ±100 for the full control effect
How it was run: (§1)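 Compounds were pin-transferred onto cells and incubated 48 or 72 hr at 37 degree Celsius, 95% humidity. CellTiter-Glo was added, plates sat 10 min at room temperature, then ATP-coupled luminescence was imaged as the viability read-out.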

HEK293 = test: as above; conditions: Five cell lines viability, CellTiter-Glo ATP luminescence, 48-72 h; active compounds read low
How it was run: as §1

HaCat [1] = test: as above; conditions: Five cell lines viability, CellTiter-Glo ATP luminescence, 48-72 h; active compounds read low
How it was run: as §1

KB-3-1 = test: as above; conditions: Five cell lines viability, CellTiter-Glo ATP luminescence, 48-72 h, active compounds read low
How it was run: as §1

NIH3T3 [2] = test: as above; conditions: Five cell lines viability, CellTiter-Glo ATP luminescence, 48-72 h; active compounds read low
How it was run: as §1

HACAT [3] = test: qHTS assay to identify novel small-molecules to repurpose for Merkel cell carcinoma treatment (AID 1296009); conditions: MCC and control cell lines, CellTiter-Glo viability, 72 h; at 44.8 µM (top of the series) unless noted
How it was run: (§2)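 Cells exposed to NPC (8-point) and MIPE (11-point) compound dilutions for 72 hr at 37 degree celsius; viability read by CellTiter-Glo luminescence, normalized to no-cell and DMSO in-plate controls.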

MCC-13 = test: as above; conditions: MCC and control cell lines, CellTiter-Glo viability, 72 h; series mostly up to 46 µM
How it was run: as §2

MCC-26 = test: as above; conditions: MCC and control cell lines, CellTiter-Glo viability, 72 h; series mostly up to 46 µM
How it was run: as §2

MKL-1 = test: as above; conditions: MCC and control cell lines, CellTiter-Glo viability, 72 h; series mostly up to 46 µM
How it was run: as §2

MKL-2 = test: as above; conditions: MCC and control cell lines, CellTiter-Glo viability, 72 h; series mostly up to 46 µM
How it was run: as §2

UISO = test: as above; conditions: MCC and control cell lines, CellTiter-Glo viability, 72 h; series mostly up to 46 µM
How it was run: as §2

PC26 = test: qHTS profiling for inhibitors of Plasmodium falciparum proliferation (AID 504749);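 note: 0% = DMSO vehicle and full inhibition = artemisinin control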; conditions: P. falciparum in erythrocytes, SYBR Green DNA, 72 h; series mostly up to 28.7 µM
How it was run: (§3)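 P. falciparum-infected erythrocytes (0.3% parasitemia, 2.5% hematocrit final) were exposed to compounds for 72 h at 37 C in 5% CO2, then lysed with SYBR Green buffer overnight at room temperature; parasite DNA fluorescence was normalized to artemisinin and DMSO controls.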

PC49 = test: as above; conditions: P. falciparum in erythrocytes, SYBR Green DNA, 72 h; series mostly up to 28.7 µM
How it was run: as §3

SC27B = test: as above; conditions: P. falciparum in erythrocytes, SYBR Green DNA, 72 h; series mostly up to 28.7 µM
How it was run: as §3

TAB109 = test: as above; conditions: P. falciparum in erythrocytes, SYBR Green DNA, 72 h; series mostly up to 28.7 µM
How it was run: as §3

TAB113 = test: as above; conditions: P. falciparum in erythrocytes, SYBR Green DNA, 72 h; series mostly up to 28.7 µM
How it was run: as §3

TAB165 = test: as above; conditions: P. falciparum in erythrocytes, SYBR Green DNA, 72 h; series mostly up to 28.7 µM
How it was run: as §3

W2 = test: as above; conditions: P. falciparum in erythrocytes, SYBR Green DNA, 72 h; series mostly up to 28.7 µM
How it was run: as §3

HEK293T = test: qHTS assay to identify novel small-molecules to repurpose for Merkel cell carcinoma treatment (AID 1296009); conditions: MCC and control cell lines, CellTiter-Glo viability, 72 h; at 44.8 µM (top of the series) unless noted
How it was run: as §2

NIH3T3 [4] = test: as above; conditions: MCC and control cell lines, CellTiter-Glo viability, 72 h; at 44.8 µM (top of the series) unless noted
How it was run: as §2
Note: nearly all actives have a fitted effect of over 60% in size.

CC(C)(C)NCC(O)COc1cccc2c1CCC(=O)N2 (configuration not stated)
inactive: max response (CRL-7250) 4.08% | max response (HEK293) -0.291% | outcome (HaCat [1]) | max response (KB-3-1) 7.08% | max response (NIH3T3 [2]) 3.67% | outcome (HACAT [3]) | outcome (MCC-13) | outcome (MCC-26) | outcome (MKL-1) | outcome (MKL-2) | outcome (UISO)

Cc1c(N(C)C)c(=O)n(-c2ccccc2)n1C
inactive: Potency (PC26) | Potency (PC49) | Potency (SC27B) | Potency (TAB109) | Potency (TAB113) | Potency (TAB165) | Potency (W2) | outcome (CRL-7250) | max response (HEK293) -3.5% | outcome (HaCat [1]) | max response (KB-3-1) -5.96% | max response (NIH3T3 [2]) 4.65% | outcome (HACAT [3]) | outcome (MCC-13) | outcome (MCC-26) | outcome (MKL-1) | outcome (MKL-2) | outcome (UISO)

CCS(=O)(=O)CCn1c([N+](=O)[O-])cnc1C
inactive: Potency (PC26) | Potency (PC49) | Potency (SC27B) | Potency (TAB109) | Potency (TAB113) | Potency (TAB165) | Potency (W2) | outcome (CRL-7250) | max response (HEK293) 1.79% | outcome (HaCat [1]) | max response (KB-3-1) -0.735% | max response (NIH3T3 [2]) -2.73% | outcome (HACAT [3]) | outcome (MCC-13) | outcome (MCC-26) | outcome (MKL-1) | outcome (MKL-2) | outcome (UISO)

NCC1CCC(C(=O)Oc2ccc(CCC(=O)O)cc2)CC1 (configuration not stated)
inactive: Potency (PC26) | Potency (PC49) | Potency (SC27B) | Potency (TAB109) | Potency (TAB113) | Potency (TAB165) | Potency (W2) | max response (CRL-7250) -11.6% | max response (HEK293) -1.47% | outcome (HaCat [1]) | max response (KB-3-1) -7.85% | max response (NIH3T3 [2]) -0.473% | outcome (HACAT [3]) | outcome (MCC-13) | outcome (MCC-26) | outcome (MKL-1) | outcome (MKL-2) | outcome (UISO)

C[C@H]1COc2c(C3(N)CC3)c(F)cc3c(=O)c(C(=O)O)cn1c23
inactive: Potency (PC26) | Potency (PC49) | Potency (SC27B) | Potency (TAB109) | Potency (TAB113) | Potency (TAB165) | max response (CRL-7250) 2.54% | max response (HEK293) 4.33% | outcome (HaCat [1]) | max response (KB-3-1) 14.4% | max response (NIH3T3 [2]) 1.93% | outcome (HACAT [3]) | outcome (MCC-13) | outcome (MCC-26) | outcome (MKL-1) | outcome (MKL-2) | outcome (UISO)

O=C(/C=C/c1ccccc1)OCc1ccccc1
inactive: Potency (PC26) | Potency (PC49) | Potency (SC27B) | Potency (TAB109) | Potency (TAB113) | Potency (TAB165) | Potency (W2) | max response (CRL-7250) 1.75% | max response (HEK293) -4.12% | outcome (HaCat [1]) | max response (KB-3-1) 21.2% | max response (NIH3T3 [2]) -4.12% | outcome (HACAT [3]) | outcome (MCC-13) | outcome (MCC-26) | outcome (MKL-1) | outcome (MKL-2) | outcome (UISO)

Nc1ccc(S(=O)(=O)c2ccc(N)cc2)cc1
inactive: Potency (PC26) | Potency (PC49) | Potency (SC27B) | Potency (TAB109) | Potency (TAB113) | Potency (TAB165) | Potency (W2) | max response (CRL-7250) 2.75% | outcome (HEK293) | max response (HaCat [1]) 2.48% | max response (KB-3-1) -3.79% | max response (NIH3T3 [2]) 3.17% | outcome (HEK293T) | outcome (MCC-13) | outcome (MCC-26) | outcome (MKL-1) | outcome (MKL-2) | outcome (UISO)

O=C(O)Cc1cn(-c2ccccc2)nc1-c1ccc(Cl)cc1
inactive: Potency (PC26) | Potency (PC49) | Potency (SC27B) | Potency (TAB109) | Potency (TAB113) | Potency (TAB165) | Potency (W2) | max response (CRL-7250) 3.22% | outcome (HEK293) | max response (HaCat [1]) -24% | max response (KB-3-1) 2.82% | max response (NIH3T3 [2]) 4.05% | outcome (HEK293T) | outcome (MCC-13) | outcome (MCC-26) | outcome (MKL-1) | outcome (MKL-2) | outcome (UISO)

O=C(O)CCCc1ccccc1
inactive: Potency (PC26) | Potency (PC49) | Potency (SC27B) | Potency (TAB109) | Potency (TAB113) | Potency (TAB165) | Potency (W2) | max response (CRL-7250) 1.18% | outcome (HEK293) | max response (HaCat [1]) 2.59% | max response (KB-3-1) 18.7% | max response (NIH3T3 [2]) -2.38% | outcome (HEK293T) | outcome (MCC-13) | outcome (MCC-26) | outcome (MKL-1) | outcome (MKL-2) | outcome (UISO)

CN1CC(=O)NC1=N
inactive: max response (CRL-7250) -20.6% | outcome (HEK293) | max response (HaCat [1]) -1.43% | max response (KB-3-1) 3.48% | max response (NIH3T3 [2]) -1.3% | outcome (HEK293T) | outcome (MCC-13) | outcome (MCC-26) | outcome (MKL-1) | outcome (MKL-2) | outcome (UISO)

NS(=O)(=O)c1cc(-c2nn[nH]n2)c(NCc2cccs2)cc1Cl
inactive: Potency (PC26) | Potency (PC49) | Potency (SC27B) | Potency (TAB109) | Potency (TAB113) | Potency (TAB165) | Potency (W2) | max response (CRL-7250) 1.54% | outcome (HEK293) | max response (HaCat [1]) -8.31% | max response (KB-3-1) -9.88% | max response (NIH3T3 [2]) -0.0304% | outcome (HEK293T) | outcome (MCC-13) | outcome (MKL-1) | outcome (MKL-2) | outcome (UISO)

CC(=O)Nc1ccc(OCCOCCOc2ccc(NC(C)=O)cc2)cc1
inactive: Potency (PC26) | Potency (PC49) | Potency (SC27B) | Potency (TAB109) | Potency (TAB113) | Potency (TAB165) | Potency (W2) | max response (CRL-7250) 0.416% | outcome (HEK293) | max response (HaCat [1]) 3.25% | max response (KB-3-1) -2.03% | max response (NIH3T3 [2]) 4.13% | outcome (HEK293T) | outcome (MCC-13) | outcome (MKL-1) | outcome (MKL-2) | outcome (UISO)

Cc1ncc(CO)c(CN)c1O
inactive: Potency (PC26) | Potency (PC49) | Potency (SC27B) | Potency (TAB109) | Potency (TAB113) | Potency (TAB165) | max response (CRL-7250) -0.831% | max response (HEK293) -5.62% | max response (HaCat [1]) -4.24% | max response (KB-3-1) -2% | outcome (NIH3T3 [2]) | outcome (MCC-13) | outcome (MCC-26) | outcome (MKL-1) | outcome (MKL-2) | outcome (NIH3T3 [4]) | outcome (UISO)

OC(CCN1CCCC1)(c1ccccc1)C1CCCCC1 (configuration not stated)
inactive: max response (CRL-7250) -24% | max response (HEK293) -13.4% | max response (HaCat [1]) 3.13% | max response (KB-3-1) -9.13% | outcome (NIH3T3 [2]) | outcome (MCC-13) | outcome (MCC-26) | outcome (MKL-1) | outcome (MKL-2) | outcome (NIH3T3 [4]) | outcome (UISO)
